In brackets after ≈: the same amount, converted by molar mass. Screen size: about 1,100 compounds; about 170 (15%) were called active. How the calls were made is not given here. Only a sample is shown.

Drawing on PubChem BioAssay AID1332 (Southern Research Institute, 2008), this text covers IC50, outcome and CC50 for 41 compounds.

This test can be described thus: Mycobacterium tuberculosis H37Rv growth inhibition, confirmatory dose response, cytotoxicity (AID 1332).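 On CC50: Vero cells exposed to compounds for 72 hours.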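 On IC50: bacteria incubated 7 days before adding Alamar blue readout reagent.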 Conditions: M. tuberculosis H37Rv growth inhibition; CC50: measured here: Vero cell cytotoxicity; IC50: measured here: IC50 H37Rv replicates.
`NC[C@@H]1O[C@H](O[C@H]2[C@@H](O)[C@H](O[C@@H]3[C@@H](O)[C@H](N)C[C@H](N)[C@H]3OC3O[C@H](CO)[C@@H](O)[C@H](O)[C@H]3N)O[C@@H]2CO)[C@H](N)[C@@H](O)[C@@H]1O` (stereo partly drawn): the concentration for half-maximal inhibition (IC50) amounted to 19.8 µg/mL (≈ 32.1 µM) and the call was active.

With `Cn1c(-c2ccc3c(c2)OCO3)cc(=O)c2ccccc21`, the half-maximal inhibitory concentration (IC50) is more than 20 µg/mL and the result was inactive.

For the compound `CCC(=O)OCC(=O)C1(OC(=O)CC)[C@H](C)C[C@H]2[C@H]3[C@H]([C@@H](O)C[C@@]21C)[C@@]1(C)C=CC(=O)C=C1C[C@H]3Cl` (stereo partly drawn), the IC50 is more than 20 µg/mL and the result was inactive.

Consider `Cc1cc2cc3c(C)cc(=O)oc3c(C)c2o1`, for which the IC50 was more than 20 µg/mL and the result was inactive.

Turning to `COc1cc(-c2ccc(N=Nc3ccc4c(S(=O)(=O)O)cc(S(=O)(=O)O)c(N)c4c3O)c(OC)c2)ccc1N=Nc1ccc2c(S(=O)(=O)O)cc(S(=O)(=O)O)c(N)c2c1O`, the IC50 was more than 20 µg/mL and the call was inactive.

With `Cn1cnc([N+](=O)[O-])c1Sc1ncnc2nc[nH]c12`, the CC50 is more than 6 µg/mL, the IC50 amounted to 13.1 µg/mL (≈ 47.2 µM) and the outcome was active.

Consider `CC[C@H]1OC(=O)[C@H](C)[C@@H](O[C@H]2C[C@@](C)(OC)[C@@H](O)[C@H](C)O2)[C@H](C)[C@@H](O[C@@H]2O[C@H](C)C[C@H](N(C)C)[C@H]2O)[C@](C)(O)C[C@@H](C)C(=O)[C@H](C)[C@@H](O)[C@]1(C)O`, for which the IC50 was found to be 1.7 µg/mL (≈ 2.32 µM) and the compound was classed as active.

On to `CN(C)CCn1nnnc1SCC1=C(C(=O)O)N2C(=O)[C@@H](NC(=O)Cc3csc(N)n3)[C@H]2SC1`, for which the IC50 was more than 20 µg/mL and the compound was called inactive.

Regarding `COc1cc(C(=O)OCCCN2CCCN(CCCOC(=O)c3cc(OC)c(OC)c(OC)c3)CC2)cc(OC)c1OC`, the IC50 is more than 20 µg/mL and the outcome was inactive.

Consider `CC(C)(C)CC(C)(C)c1ccc(OCOCCOCCO)c(Cc2cc(C(C)(C)CC(C)(C)C)cc(Cc3cc(C(C)(C)CC(C)(C)C)ccc3OCOCCOCCO)c2OCOCCOCCO)c1`, for which the IC50 was more than 20 µg/mL and the compound was called inactive.

As to `CC(=O)N(CC(C)C(=O)O)c1c(I)cc(I)c(N)c1I` (stereo not drawn), the IC50 was more than 20 µg/mL and the compound was called inactive.

As for `COC(=O)[C@H]1[C@H]2C[C@@H]3c4[nH]c5cc(OC)ccc5c4CCN3C[C@H]2C[C@@H](OC(=O)/C=C/c2cc(OC)c(OC)c(OC)c2)[C@@H]1OC`, the CC50 was more than 6 µg/mL, the IC50 was 4.23 µg/mL (≈ 6.67 µM) and the compound was classed as active.

As to `C[C@H](N)[C@H](O)c1cccc(O)c1`, the 50% inhibitory concentration (IC50) is more than 20 µg/mL and the compound was classed as inactive.

Consider `COC(=O)[C@H]1[C@H]2C[C@H]3c4[nH]c5ccccc5c4CCN3C[C@@H]2CC[C@@H]1O`, for which the half-maximal inhibitory concentration (IC50) was more than 20 µg/mL and the call was inactive.

As for `C[C@H]1O[C@@H](OC2CC[C@]3(C=O)[C@H]4CC[C@]5(C)[C@@H](C6=CC(=O)OC6)CC[C@]5(O)[C@@H]4CC[C@]3(O)C2)C[C@H](O)[C@@H]1O` (stereo partly drawn), the CC50 came out at 2.54 µg/mL (≈ 4.75 µM), the IC50 was more than 20 µg/mL and the outcome was inactive.

Consider `O=C(O)CCC(=O)Nc1ccc(S(=O)(=O)Nc2nccs2)cc1`, for which the 50% inhibitory concentration (IC50) was more than 20 µg/mL and the compound was classed as inactive.

For the compound `CNCCc1ccccn1`, the IC50 is more than 20 µg/mL and the compound was classed as inactive.

For `NC(N)=NCC1COC2(CCCCC2)O1` (stereo not drawn), the IC50 is more than 20 µg/mL and the compound was called inactive.

Take `CN(C)CCCOc1nn(Cc2ccccc2)c2ccccc12`: the IC50 was more than 20 µg/mL and the compound was called inactive.

Consider `CCC1NC(=O)c2cc(S(N)(=O)=O)c(Cl)cc2N1` (stereo not drawn), for which the IC50 was more than 20 µg/mL and the outcome was inactive.

As to `NC[C@H]1O[C@H](OC2[C@@H](N)C[C@@H](N)[C@H](O)[C@H]2O[C@@H]2O[C@H](CO)[C@@H](O)[C@H]2O)[C@H](N)[C@@H](O)[C@@H]1O` (stereo partly drawn), the concentration for half-maximal inhibition (IC50) is more than 20 µg/mL and the compound was classed as inactive.

`CC(=O)N=c1sc(S(N)(=O)=O)nn1C`: the IC50 is more than 20 µg/mL and the compound was called inactive.

On to `CCCCOc1ccc(OCCCN2CCOCC2)cc1`, for which the IC50 is more than 20 µg/mL and the outcome was inactive.

With `COc1ccc(C(=O)c2ccccc2O)c(O)c1`, the 50% inhibitory concentration (IC50) is more than 20 µg/mL and the outcome was inactive.

As to `CCOC(=O)Oc1c(OC)cc(C(=O)O[C@@H]2C[C@@H]3CN4CCc5c([nH]c6cc(OC)ccc56)[C@H]4C[C@@H]3[C@H](C(=O)OC)[C@H]2OC)cc1OC`, the IC50 amounted to 7.94 µg/mL (≈ 11.9 µM) and the outcome was active.

For `Cc1cccc(N(C)C(=S)Oc2ccc3ccccc3c2)c1`, the IC50 is more than 20 µg/mL and the compound was called inactive.

For the compound `CN1CCC(=C2c3ccccc3C=Cc3ccccc32)CC1`, the CC50 was more than 6 µg/mL, the IC50 was more than 18.3 µg/mL and the result was active.

On to `O=C(O)[C@@H]1[C@H]2C[C@H]3c4[nH]c5ccccc5c4CCN3C[C@@H]2CC[C@@H]1O`, for which the 50% inhibitory concentration (IC50) is more than 20 µg/mL and the call was inactive.

`C[C@H](CCC(=O)O)[C@H]1CC[C@H]2[C@@H]3[C@H](O)C[C@@H]4C[C@H](O)CC[C@]4(C)[C@H]3CC[C@]12C`: the IC50 was more than 20 µg/mL and the call was inactive.

Regarding `COc1ccc2c3c([nH]c2c1)[C@H]1C[C@H]2[C@H](C[C@@H](O)[C@H](OC)[C@H]2C(=O)O)CN1CC3`, the IC50 was more than 20 µg/mL and the compound was classed as inactive.

As to `CCCOc1cc(N)ccc1C(=O)OCCN(CC)CC`, the IC50 was more than 20 µg/mL and the compound was called inactive.

Consider `CC(C)(C)NCC(O)COc1cccc2c1CCC(=O)N2` (stereo not drawn), for which the half-maximal inhibitory concentration (IC50) was more than 20 µg/mL and the call was inactive.

In the case of `NC(=O)c1ccc[n+]([C@@H]2O[C@H](COP(=O)([O-])OP(=O)(O)OC[C@H]3O[C@@H](n4cnc5c(N)ncnc54)[C@H](O)[C@@H]3O)[C@@H](O)[C@H]2O)c1`, the IC50 was more than 20 µg/mL and the compound was classed as inactive.

`Clc1ccc(C(OCCN2CCCCC2)c2ccccc2)cc1` (stereo not drawn): the CC50 is more than 6 µg/mL, the IC50 is more than 20 µg/mL and the compound was classed as inactive.

On to `Cc1[nH]ccc2c1[nH]c1cc(=O)ccc12`, for which the half-maximal cytotoxic concentration (CC50) was more than 6 µg/mL, the half-maximal inhibitory concentration (IC50) is more than 20 µg/mL and the call was inactive.

Consider `CC[C@H]1OC(=O)[C@H](C)[C@@H](O[C@H]2C[C@@](C)(OC)[C@@H](O)[C@H](C)O2)[C@H](C)[C@@H](O[C@@H]2O[C@H](C)C[C@H](N(C)C)[C@H]2O)[C@](C)(O)C[C@@H](C)[C@@H]2N[C@@H](COCCOC)O[C@H]([C@H]2C)[C@]1(C)O`, for which the IC50 came out at 1.33 µg/mL (≈ 1.59 µM) and the result was active.

On to `O=C(OCC(O)CO)c1ccccc1Nc1ccnc2cc(Cl)ccc12` (stereo not drawn), for which the IC50 is more than 20 µg/mL and the compound was called inactive.

Take `COC(=O)[C@H]1[C@H]2C[C@@H]3c4[nH]c5cc(OC)ccc5c4CCN3C[C@H]2C[C@@H](OC(=O)c2cc(OC)c(OC)c(OC)c2)[C@@H]1OC`: the IC50 was 2.32 µg/mL (≈ 3.81 µM) and the result was active.

For the compound `O=C(O)C1(O)C[C@H](O)C(O)[C@@H](O)C1` (stereo partly drawn), the concentration for half-maximal inhibition (IC50) was more than 20 µg/mL and the call was inactive.

Consider `CN1CCC(=C2c3ccccc3Sc3ccccc32)CC1`, for which the IC50 was determined as 18 µg/mL (≈ 61.5 µM) and the compound was classed as active.

Turning to `CN1C2CCCC1CC(=O)C2`, the IC50 is more than 20 µg/mL and the compound was called inactive.

For orientation: IC50 means the concentration that inhibits the measured activity by half. A high value points to a need for much substance. One may read the CC50 as the concentration at which the toxic effect on the cells reaches its halfway point. Low readings indicate harm at low concentration, high ones better tolerance by the cells.
